Structures can show the parent of a compound that is named as a salt.
target: IKZF1 (dCK*-IKZF1 fusion in HEK293FT) (UniProt Q13422); test: inhibition of IKZF1 HTRF signal (DMSO = 0%, pomalidomide 10 uM = 100%); higher = lower IKZF1 protein level; conditions: compound concentration: 5 uM, overnight (~20 h)
Method in brief: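 Values are percent inhibition of IKZF1 signal, normalised plate by plate against vehicle and a reference degrader. HEK293FT cells stably expressing an IKZF1 fusion were seeded at 2000 per well in 384-well plates and exposed to 5 μM compound in single wells overnight at 37 °C. After 30 min lysis at room temperature, lysates were incubated overnight with a commercial HTRF total-IKZF1 antibody kit, and the background-subtracted 665/620 nm time-resolved FRET ratio was read. On each plate, vehicle was set at 0% and the reference degrader at 100%.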

Chain of IKZF1 (dCK*-IKZF1 fusion in HEK293FT) (Q13422 whole entry, looked up, the tested form may be a part): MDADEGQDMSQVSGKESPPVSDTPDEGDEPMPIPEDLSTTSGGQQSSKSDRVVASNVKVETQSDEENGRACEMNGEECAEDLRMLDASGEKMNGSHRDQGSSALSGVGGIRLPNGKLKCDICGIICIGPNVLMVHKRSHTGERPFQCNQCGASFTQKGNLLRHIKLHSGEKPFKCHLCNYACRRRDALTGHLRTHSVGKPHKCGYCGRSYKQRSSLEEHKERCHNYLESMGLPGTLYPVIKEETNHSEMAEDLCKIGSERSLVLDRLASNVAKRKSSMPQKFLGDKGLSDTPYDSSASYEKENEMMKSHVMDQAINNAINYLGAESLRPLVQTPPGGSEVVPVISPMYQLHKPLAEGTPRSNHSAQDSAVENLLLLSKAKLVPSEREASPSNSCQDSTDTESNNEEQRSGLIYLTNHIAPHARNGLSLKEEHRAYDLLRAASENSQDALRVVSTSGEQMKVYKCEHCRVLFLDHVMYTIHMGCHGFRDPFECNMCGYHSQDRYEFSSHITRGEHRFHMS

First: COc1ccc(C2CC(c3c(O)cc(C)oc3=O)=NCCS2)c(OC)c1 (stereo not drawn)
Second: Cc1noc(C)c1-c1ccc(-c2cc(C(N)=O)c(NC(N)=O)s2)c(O[C@H]2CCNC2)c1
The “inhibition of IKZF1 HTRF signal” value of the first is higher: -11% for the first, -26% for the second.

Going from NC(=O)N1c2ccccc2CC(=O)c2ccccc21 to CCCCC1C(=O)N(c2ccccc2)N(c2ccc(O)cc2)C1=O (stereo not drawn), the “inhibition of IKZF1 HTRF signal” value falls from 17.9% to -36.3%.

Compared with O=C1N(c2ccccc2)c2ccccc2C1(Cc1ccncc1)Cc1ccncc1 [linopirdine], Cc1ccccc1N=Nc1ccc(N=Nc2c(O)ccc3ccccc23)c(C)c1 [Solvent Red 24] is higher in “inhibition of IKZF1 HTRF signal” value: -39.8% for the first, 13.9% for the second.

Going from CC1=C(/C=C/C(C)=C/C=C/C(C)=C/C=C/C=C(C)/C=C/C=C(C)/C=C/C2=C(C)CCCC2(C)C)C(C)(C)CCC1 to C=C1/C(=C\C=C2/CCC[C@]3(C)[C@@H]([C@H](C)/C=C/[C@H](C)C(C)(C)O)CC[C@@H]23)C[C@@H](O)C[C@@H]1O [Ercalcitriol], the “inhibition of IKZF1 HTRF signal” value falls from -23.6% to -35%.

Going from O=C1[C@H]2CCCC[C@H]2C(=O)N1CCCCN1CCN(c2nsc3ccccc23)CC1 [Perospirone] to OCCN1CCN(CCCN2c3ccccc3Sc3ccc(Cl)cc32)CC1, the “inhibition of IKZF1 HTRF signal” value falls from 16.4% to -36.5%.

Compared with Nc1cc(N2CCCCC2)nc(N)[n+]1[O-], Nc1nc(=O)n([C@H]2C[C@H](O)[C@@H](CO)O2)cc1F [5-Fluoro-2'-deoxycytidine] is higher in “inhibition of IKZF1 HTRF signal” value: -27.1% for the first, -4.07% for the second.

First: CCCCC(CC)C/N=C(\N)N/C(N)=N/CCCCCC/N=C(\N)N/C(N)=N/CC(CC)CCCC (stereo not drawn) [Alexidine dihydrochloride]
Second: CCCCCCCCCCCCCCCC[N+](C)(C)C
The “inhibition of IKZF1 HTRF signal” value of the first is higher: 63.4% for the first, 22.3% for the second.

Going from CC(C)[C@H]1c2ccc(F)cc2CC[C@@]1(CCN(C)CCCc1nc2ccccc2[nH]1)OC(=O)C1CC1 to CC(=O)Nc1cccc(Nc2ncnc(N3CCC(OCc4ccc(OC(F)(F)F)cc4)CC3)n2)c1C, the “inhibition of IKZF1 HTRF signal” value rises from -25.9% to 4.12%.

Going from CO[C@H]1CC(O[C@@H]2/C(C)=C/C[C@@H]3C[C@@H](C[C@]4(CC[C@H](C)[C@@H](C5CCCCC5)O4)O3)OC(=O)[C@@H]3C=C(C)/C(=N/O)[C@H]4OC/C(=C\C=C\[C@@H]2C)[C@]43O)O[C@@H](C)C1O (stereo partly drawn) to N#Cc1ccc(O[C@H]2CC[C@H](NC(=O)c3ccc(N4CCC(CN5CCN(c6cc7c(cc6F)C(=O)N(C6CCC(=O)NC6=O)C7=O)CC5)CC4)nn3)CC2)cc1Cl (stereo partly drawn), the “inhibition of IKZF1 HTRF signal” value rises from -24.5% to -5.24%.

Compared with CC[C@H](CO)Nc1nc(Nc2cccc(-c3ccccn3)c2)c2ncn(C(C)C)c2n1, Cc1cccc(Nc2nc(-c3ccncc3)cs2)c1 is lower in “inhibition of IKZF1 HTRF signal” value: -29.5% for the first, -51.1% for the second.

Compared with O=c1n(CC2CO2)c(=O)n(CC2CO2)c(=O)n1CC1CO1 (stereo not drawn) [Triglycidyl isocyanurate], CCNC(=O)Nc1ccc(-c2nc3c(c(N4CCOC[C@@H]4C)n2)CCN(C2COC2)C3)cc1 is higher in “inhibition of IKZF1 HTRF signal” value: 30.6% for the first, 68.5% for the second.

First: CCCCCCCCCCCCC[N+](C)(C)Cc1ccccc1
Second: CCCCCCCCCCCCCCCC[N+](C)(C)Cc1ccccc1 [Benzyldimethylhexadecylammonium chloride hydrate]
The “inhibition of IKZF1 HTRF signal” value of the first is lower: 7.81% for the first, 20.2% for the second.

Going from CN1CCN(CCCN2c3ccccc3Sc3ccc(Cl)cc32)CC1 to OCCN1CCN(CCCN2c3ccccc3Sc3ccc(C(F)(F)F)cc32)CC1, the “inhibition of IKZF1 HTRF signal” value rises from -26.7% to -11.9%.

Going from CCC(=O)N1CCN(c2ccc(-n3c(=O)ccc4cnc5ccc(-c6cnc7ccccc7c6)cc5c43)cc2C(F)(F)F)CC1 [Torin 1] to O=C(c1ccc(Nc2nccc(-c3cc4ccccc4s3)n2)cc1)N1CCC(N2CCCC2)CC1, the “inhibition of IKZF1 HTRF signal” value falls from 35.7% to -31.3%.

Going from Oc1ccc(/C=C/c2cc(O)cc(O)c2)cc1 [Resveratrol] to COC(=O)/C=C/c1cc(O)ccc1O [erbstatin-analog], the “inhibition of IKZF1 HTRF signal” value rises from -25.5% to -21.1%.

Going from COC(=O)C1=C(C)NC(C)=C([N+](=O)[O-])C1c1ccccc1C(F)(F)F (racemic) to O=[N+]([O-])c1ccc(O)c2ncccc12, the “inhibition of IKZF1 HTRF signal” value rises from -43.6% to -23.9%.

First: O=C(CCCCCCC(O)=NO)Nc1ccccc1 [Vorinostat]
Second: CCN(CC)CCCCC(NC(=O)c1ccc([N+](=O)[O-])cc1)c1ccccc1 (stereo not drawn) [nibentan]
The “inhibition of IKZF1 HTRF signal” value of the first is higher: -44.5% for the first, -51.4% for the second.

Compared with CC(C)(C)C1CCc2c(sc(NC(=O)c3ccco3)c2C(=O)O)C1 (stereo not drawn), CC(=O)N(O)[C@@H]1c2cc(C#N)ccc2OC(C)(C)[C@H]1O is higher in “inhibition of IKZF1 HTRF signal” value: -23.8% for the first, 13.4% for the second.

Going from CC(=O)Nc1ncc([N+](=O)[O-])s1 to Cc1ccc(S(=O)(=O)NC(=O)NN2CC3CCCC3C2)cc1 (stereo not drawn), the “inhibition of IKZF1 HTRF signal” value falls from 6.78% to -29.9%.

— the supplement of paper PMC12340641
